Measurements as given in PubChem BioAssay (NCI).
Several values for one entry are separate records, joined by “and”; a condition that tells them apart may be missing. Identical values can stand only once. Compounds without any hit were thinned out: in the full panel of roughly 79,000, 15% have a hit. Some structures have more than one record in an assay (separate samples or runs), and their calls can disagree. Activity calls are given as the source filed them. Rule as the data show it: active = growth inhibition above about 70%; inactive = the rest.

Columns and labels:
[1] = NCI Yeast Anticancer Drug Screen. Data for the rad50 strain (AID 155);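 also: 0% = growth of vehicle-only cultures of the same strain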; conditions: S. cerevisiae rad50 strain growth inhibition, stronger effect = higher value
In short: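 Growth of the mutant yeast was measured after compound exposure and referenced to vehicle-treated cultures.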

[2] = NCI Yeast Anticancer Drug Screen. Data for the mec2-1 strain (AID 157); conditions: S. cerevisiae mec2-1 strain, stronger effect = higher value
In short: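 Vehicle-treated cultures served as reference for growth inhibition of compound-exposed mec2-1 yeast.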

[3] = NCI Yeast Anticancer Drug Screen. Data for the sgs1 mgt1 strain (AID 161);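 also: 0% = growth of cultures given vehicle only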; conditions: S. cerevisiae sgs1 mgt1 strain, stronger effect = higher value
In short: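 Inhibition of yeast growth, normalised to vehicle-treated controls, is reported for a strain bearing genetic alterations in DNA damage repair.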

[4] = NCI Yeast Anticancer Drug Screen. Data for the cln2 rad14 strain (AID 165);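 also: 0% = growth equal to vehicle treated cultures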; conditions: S. cerevisiae cln2 rad14 strain, stronger effect = higher value
In short: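 Each compound was tested on cln2 rad14 yeast. Inhibition of growth was calculated against vehicle-exposed controls.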

[5] = NCI Yeast Anticancer Drug Screen. Data for the bub3 strain (AID 167); conditions: S. cerevisiae bub3 mutant strain, stronger effect = higher value
In short: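 Whole-cell yeast assay. The mutant strain was incubated with compounds, and growth inhibition was determined by comparison with vehicle-treated cells.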

[6] = NCI Yeast Anticancer Drug Screen. Data for the mlh1 rad18 strain (AID 175); conditions: S. cerevisiae mlh1 rad18 strain growth inhibition, stronger effect = higher value
In short: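 Vehicle-treated cultures served as the reference for growth inhibition in a yeast strain carrying DNA damage repair alterations exposed to each compound.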

[7] = at 5.0 µM (retest, dose inferred, filed as 0.5)
[8] = at 50.0 µM (retest, dose inferred, filed as 5.0)

SMILES | growth inhibition [1, 7] | growth inhibition [1, 8] | growth inhibition ([1]; at 50.0 µM) | growth inhibition [2, 7] | growth inhibition [2, 8] | growth inhibition ([2]; at 50.0 µM) | growth inhibition [3, 7] | growth inhibition [3, 8] | growth inhibition ([3]; at 50.0 µM) | growth inhibition [4, 7] | growth inhibition [4, 8] | growth inhibition ([4]; at 50.0 µM) | growth inhibition [5, 7] | growth inhibition [5, 8] | growth inhibition ([5]; at 50.0 µM) | growth inhibition [6, 7] | growth inhibition [6, 8] | growth inhibition ([6]; at 50.0 µM)
O=S(c1cc(Cl)cc(Cl)c1O)c1cc(Cl)cc(Cl)c1O | 66% (inactive) | 99% (active) | 99.2% (active) | 39% (inactive) | 100% (active) | 99.5% (active) | 39% (inactive) | 100% (active) | 98% (active) | 40% (inactive) | 99% (active) | 99.5% (active) | 56% (inactive) | 100% (active) | 99.5% (active) | 44% (inactive) | 99% (active) | 99.5% (active)
O=C1C=C(O)c2ccccc2C1=O.[Ag] | 99% (active) | 99% (active) | 88.8% (active) and 99.5% (active) | 100% (active) | 99% (active) | 75% (active) and 99.5% (active) | 99% (active) | 99% (active) | 96.4% (active) and 99.4% (active) | 100% (active) | 99% (active) | 66.2% (inactive) and 99% (active) | 99% (active) | 99% (active) | 86.3% (active) and 99.3% (active) | 99% (active) | 99% (active) | 87.5% (active) and 99.2% (active)
CCCCCCCCCCCCCCCC[N+](C)(C)Cc1cnc[nH]1 | 99% (active) | 98% (active) | 90.3% (active) | 99% (active) | 99% (active) | 91.2% (active) | 98% (active) | 99% (active) | 91.8% (active) | 95% (active) | 99% (active) | 89.7% (active) | 99% (active) | 99% (active) | 91% (active) | 98% (active) | 98% (active) | 89.1% (active)
CC(C)c1ccc(C=Nc2ccc(SSc3ccc(N=Cc4ccc(C(C)C)cc4)cc3)cc2)cc1 | 44% (inactive) | -7% (inactive) | 73.7% (active) | 26% (inactive) | 1% (inactive) | 49.4% (inactive) | 57% (inactive) | -5% (inactive) | 57.6% (inactive) | 5% (inactive) | -13% (inactive) | 12.2% (inactive) | 13% (inactive) | 1% (inactive) | 66.9% (inactive) | 25% (inactive) | -11% (inactive) | 76.4% (active)
N=S(c1ccccc1[N+](=O)[O-])c1ccccc1[N+](=O)[O-] | 13% (inactive) and 8% (inactive) | 4% (inactive) and 52% (inactive) | 68.2% (inactive) and 54.1% (inactive) | 2% (inactive) and 7% (inactive) | 15% (inactive) and 53% (inactive) | 17.4% (inactive) and 22.4% (inactive) | -24% (inactive) and 32% (inactive) | 39% (inactive) and 77% (active) | 69.5% (inactive) and 75.5% (active) | 8% (inactive) and 6% (inactive) | 9% (inactive) and 49% (inactive) | 25.3% (inactive) and 61.9% (inactive) | -7% (inactive) and 2% (inactive) | -6% (inactive) and 73% (active) | 36.9% (inactive) and 26.8% (inactive) | -14% (inactive) and 20% (inactive) | -1% (inactive) and 83% (active) | 79.8% (active) and 76.3% (active)
CCSC(=NC)Nc1ccc(Oc2ccc(Cl)cc2)cc1 | 38% (inactive) | 90% (active) | 81.9% (active) | 39% (inactive) | 83% (active) | 67.8% (inactive) | 40% (inactive) | 99% (active) | 92.4% (active) | 33% (inactive) | 75% (active) | 71.1% (active) | 46% (inactive) | 72% (active) | 88.2% (active) | 46% (inactive) | 97% (active) | 81.6% (active)
O=C1NC(=O)c2c1cccc2[N+](=O)[O-] | -7% (inactive) | 31% (inactive) and 12% (inactive) | -4.8% (inactive) and 18.4% (inactive) | -20% (inactive) and 2% (inactive) | 4% (inactive) and 8% (inactive) | -4% (inactive) and 25% (inactive) | -2% (inactive) and 0% (inactive) | 0% (inactive) and 8% (inactive) | 9.25% (inactive) and -3.15% (inactive) | -5% (inactive) and 0% (inactive) | -6% (inactive) and -5% (inactive) | 45.3% (inactive) and 50.4% (inactive) | 37% (inactive) and -2% (inactive) | -4% (inactive) and 8% (inactive) | -1.4% (inactive) and 20.1% (inactive) | -4% (inactive) and -3% (inactive) | 3% (inactive) and 13% (inactive) | 8.5% (inactive) and 2.2% (inactive)
O=[N+]([O-])c1c(Cl)nc2ccccn12 | 2% (inactive) | 26% (inactive) | 14.4% (inactive) | 3% (inactive) | 28% (inactive) | 26.1% (inactive) | 2% (inactive) | 27% (inactive) | 31.1% (inactive) | 2% (inactive) | 15% (inactive) | -0.55% (inactive) | 0% (inactive) | 14% (inactive) | -2.05% (inactive) | 2% (inactive) | 26% (inactive) | 70.5% (active)
C=C1C(=O)OC2C[C@@]3(C)CCC[C@H](C)C3=CC12 (stereo not given in full) (tested in a mixture with another compound) | 15% (inactive) | 97% (active) | 85.2% (active) | 32% (inactive) | 99% (active) | 93% (active) | 27% (inactive) | 99% (active) | 93.1% (active) | 19% (inactive) | 79% (active) | 60.5% (inactive) | 5% (inactive) | 97% (active) | 92.5% (active) | 23% (inactive) | 98% (active) | 89.2% (active)
O=C1COC(=O)/C1=C/c1ccc2c(c1)OCO2 | 12% (inactive) and 15% (inactive) | 78% (active) and 86% (active) | 76.6% (active) and 77.4% (active) | 16% (inactive) and 26% (inactive) | 84% (active) and 90% (active) | 64.1% (inactive) and 84.5% (active) | 18% (inactive) | 69% (inactive) and 93% (active) | 78.5% (active) and 86.4% (active) | 4% (inactive) and 15% (inactive) | 71% (active) and 61% (inactive) | 56% (inactive) and 54.6% (inactive) | 2% (inactive) and 4% (inactive) | 82% (active) and 89% (active) | 65.5% (inactive) and 88% (active) | 9% (inactive) and 14% (inactive) | 81% (active) | 93.2% (active) and 95.1% (active)
O=S(=O)(O)c1ccc2cc(N=Nc3c(O)ccc4ccccc34)ccc2c1 | 9% (inactive) | 15% (inactive) | 19.9% (inactive) | 2% (inactive) | 12% (inactive) | 5.45% (inactive) | 7% (inactive) | 72% (active) | 75.3% (active) | -7% (inactive) | 0% (inactive) | 33.4% (inactive) | -2% (inactive) | -21% (inactive) | 3.5% (inactive) | 2% (inactive) | 10% (inactive) | 34.9% (inactive)
Nc1ncnc2c1ncn2C1SC(CO)C(O)C1O (stereo not given) | 0% (inactive) | 8% (inactive) | 4.35% (inactive) and 13.3% (inactive) and 42.6% (inactive) | -6% (inactive) | 5% (inactive) | 32.3% (inactive) and 4.55% (inactive) and -7.25% (inactive) | 0% (inactive) | 7% (inactive) | 3.2% (inactive) and 3.55% (inactive) and 36.1% (inactive) | -4% (inactive) | -4% (inactive) | 11.2% (inactive) and 44.8% (inactive) and 2.35% (inactive) | -3% (inactive) | -7% (inactive) | -21.4% (inactive) and -3.85% (inactive) and -4.3% (inactive) | 13% (inactive) | 25% (inactive) | 14.7% (inactive) and 4.75% (inactive) and -3.25% (inactive)
CCc1[nH]c(=O)nc(N)c1-c1ccc(N2CCCCC2)c([N+](=O)[O-])c1 | -11% (inactive) | -25% (inactive) | 89.8% (active) | -23% (inactive) | 1% (inactive) | 86.8% (active) | 0% (inactive) | -6% (inactive) | 90.8% (active) | -31% (inactive) | -25% (inactive) | 70.8% (active) | -25% (inactive) | -32% (inactive) | 71.4% (active) | -22% (inactive) | -12% (inactive) | 90.8% (active)
CCC1CCCC(=O)C1 (stereo not given) | 2% (inactive) | 2% (inactive) | 89.2% (active) | -1% (inactive) | -5% (inactive) | 53.6% (inactive) | 0% (inactive) | -1% (inactive) | 14.1% (inactive) | 3% (inactive) | 1% (inactive) | 36.2% (inactive) | 2% (inactive) | 2% (inactive) | 99.4% (active) | -2% (inactive) | 0% (inactive) | 91.8% (active)
COc1ccc(Cc2ccc(O)cc2)cc1 | 41% (inactive) | 79% (active) | 33.3% (inactive) | 40% (inactive) | 88% (active) | 27.8% (inactive) | -9% (inactive) | 47% (inactive) | 52.8% (inactive) | 42% (inactive) | 8% (inactive) | -20.9% (inactive) | -16% (inactive) | 49% (inactive) | 30.9% (inactive) | 27% (inactive) | 54% (inactive) | 28.8% (inactive)
